uPA surface inh: qHTS for Inhibitors of Cell Surface uPA Generation | Potency, µM (doses to about 38.3 µM), without a hit: at the top dose activity change, negative = inhibition, hits mostly inhibitors | cell surface uPA generation assay, qHTS | 0.31% of 330,000 active; active means well fitted inhibition curve with a large enough effect; inconclusive means small, poorly fitted or top-dose-only effect; inactive means no such curve, though single readings can be large or run the other way; tested in mouse RAW 264.7 cells; further: potency means the concentration at half of the fitted maximal effect; on the % scale 0 is the no-effect control and ±100 the full control effect; nearly all actives have a fitted effect of over 55% in size
ClpP mod: qHTS Assay for Activators of ClpP. ATP-dependent Clp protease proteolytic subunit (Bacillus subtilis (strain 168)), P80244. purified B. subtilis ClpP, FRET peptide cleavage, 20 min. Potency, µM (top dose mostly 57.5 µM), for inactives: at the highest dose activity change, negative = active. 1.9% of 340,000 active. AID 651965, 2013; active means well fitted falling curve with a large enough effect; inconclusive means small, poorly fitted or top-dose-only effect; inactive means no such curve, though single readings can be large or run the other way; further: potency means the concentration at half of the fitted maximal effect; the source files actives as falling curves though it sought activators and does not explain the sign; nearly all actives have a fitted effect of over 65% in size
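ClpP 10 microg/mL final, pH 8 Tris/KCl buffer with BSA, glycerol, Tween-20; compound pinned in; FRET-FV substrate; RT 20 min; Ex320/Em430; ΔFRET vs ADEP 5.8 microM, DMSO, no enzyme.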
Giardia kill: Small Molecules that selectively kill Giardia lamblia: qHTS | Giardia lamblia trophozoite viability | activity change, % at 7.66 µM, hits read low | 0.15% of 340,000 active | AID 540267, 2011; in the data active means activity change below about -80%; inconclusive means between about -30% and that limit;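 further: parasites exposed to compound for two days anaerobically before the ATP read; on the % scale 0 is the no-effect control and ±100 the full control effect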
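Media and compound were dispensed first, then trophozoites at 100 cells/well; plates sat 48 hrs at 37 deg C without oxygen before ATP luminescence reagent was added and read after 15-30 min at room temperature.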
B2AR arrestin: qHTS assay of beta-arrestin-biased ligands of beta2-adrenergic receptor; Beta-2 adrenergic receptor (Homo sapiens), P07550; beta-arrestin recruitment to beta2AR, cell-based reporter; Potency, µM (top dose mostly 46.1 µM), for the others: at the highest dose activation, actives largely listed as activators; AID 492947, 2010; 0.02% of 330,000 active;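 further: potency means the concentration at half of the fitted maximal effect; 0% = DMSO controls and full agonism = EC100 isoproterenol or metaproterenol; nearly all actives have a fitted effect of over 65% in size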
Mito fusion yeast: qHTS Assay for Small Molecule Inhibitors of Mitochondrial Division or Activators of Mitochondrial Fusion; S. cerevisiae fusion-defective mutant growth rescue, CellTiterGlo 48 h; Potency, µM (titrated, usually from 46.1 µM), inactives show top-dose growth rescue (activation), hits mostly activators; 0.23% of 320,000 active; AID 485298, 2010; further: potency means the concentration at half of the fitted maximal effect; % of control where 0% means no effect; nearly all actives have a fitted effect of over 45% in size
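Temperature-sensitive fusion-defective S. cerevisiae (e.g. fzo1-1, mgm1-5) were grown with compound in YPEG medium (3% ethanol, 3% glycerol) for 48 hours at 37C. Growth rescue was measured as viability by CellTiterGlo luminescence after 10 minutes at ambient.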
p53 reactivation: qHTS assay for re-activators of p53 using a Luc reporter. H1299 p53-A138V BP100-luciferase reporter, luminescence, 24 h. Potency, µM (top dose mostly 92.2 µM), without a hit: at the top dose activity change, positive = activation, usual class: activators. 0.063% of 320,000 active; further: potency means the concentration at half of the fitted maximal effect; % of control where 0% means no effect; nearly all actives have a fitted effect of over 45% in size
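p53-null H1299 cells stably carrying temperature-sensitive p53-A138V and a BP100-luciferase reporter were pinned with compounds (4-point, 1:5 series) and held 24 hrs at 37 deg C. Luminescence was read 10 min after detection reagent.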
An asterisk follows results filed as active; ? = inconclusive; · = not tested or not shown. Rows were chosen to be rich in hits. Some 2.1% of all compounds tested hit in one or more screens of this group. Unless noted, the call rests on the fitted dose curve; in most records, active means well fitted curve in the direction sought with a large enough effect; inconclusive means small, poorly fitted or top-dose-only effect, or another doubt; inactive means no such curve, though single readings can be large; an effect the other way counts as inactive or inconclusive.

SMILES	uPA surface inh	ClpP mod	Giardia kill	B2AR arrestin	Mito fusion yeast	p53 reactivation
COc1ccc(OC)c(S(=O)(=O)N2Cc3ccccc3CC2C(=O)Nc2ccc(C(C)=O)cc2)c1 (centres undefined)	·	-2%	·	·	·	·
Cc1ccc(C)c(NC(=S)Nc2cccc3cnccc23)c1	9%	·	-5	0%	0%	6%
CCOC(=O)c1c(NC(=O)/C=C/C(=O)O)sc(C)c1-c1ccc(Cl)cc1	8.9µM*	0%	6	0%	5%	-10%
O=C(Cn1c(=O)oc2cc(S(=O)(=O)N3CCCCCC3)ccc21)Nc1cccc(C(F)(F)F)c1	·	2%	·	·	·	·
C=C1C=C(C(F)F)n2ncc(C(=O)N3CCN(c4ccccn4)CC3)c2N1	·	0%	·	·	·	·
CCOc1ccccc1N(C)C(=O)NCc1noc2ccccc12	·	1%	·	·	·	·
COc1ccc(C2Nc3ccccc3C(=O)N2Cc2ccccc2)cc1COc1ccccn1 (centres undefined)	-7%	25µM*	3	0%	4%	-6%
O=c1c2ccccc2sc2nc(CCl)nn12	6%	16µM*	10	·	·	·
O=C(Nc1ccc2oc(-c3cccnc3)nc2c1)c1ccc(-c2ccccc2OC(F)(F)F)o1	·	-7%	·	·	·	·
Cc1ccc(Cl)cc1N1CCN(C(=O)CSc2nnc3n2C(C)(C)Cc2ccccc2-3)CC1	-10%	-4%	7	0%	16µM*	-14%
FC(F)(F)c1nc2ccccc2n2c(-c3ccc(Cl)cc3)nnc12	-10%	13µM*	3	-1%	5%	1%
C=CCn1c(-c2ccoc2)n[nH]c1=S	4%	32µM*	7	-1%	-8%	-2%
Cc1ccccc1Oc1nc2c(c(=O)n(C)c(=O)n2C)n1Cc1ccc(Br)cc1	·	-3%	·	·	·	·
CCc1nc2ccc(C(=O)NCCc3ccc(OC)cc3OC)cc2nc1CC	·	32µM*	·	·	·	·
Cn1c(=O)c2c(nc(NCC3CCCO3)n2Cc2ccccc2)n(C)c1=O (centres undefined)	-1%	28µM*	-23	0%	-5%	9%
C=CCN1C(=O)S/C(=C/c2ccc(Sc3nc4ccccc4[nH]3)o2)C1=O	-7%	1%	-26	0%	22µM*	8%
COc1ccc(OC)c(-n2c(-c3ccc(S(C)(=O)=O)cc3)cc(C=O)c2C)c1	-3%	-24%	7	1%	5%	1%
COc1ccccc1-c1cc(NC(=O)COc2ccccc2Cl)n(-c2ccccc2)n1	·	-1%	·	·	·	·
CC(C)(C)c1ccc(S(=O)(=O)c2cnc(SCC(=O)Nc3ccc4c(c3)OCCO4)[nH]c2=O)cc1	·	2%	·	·	·	·
CC1CCN(c2ccc(NC(=O)c3ccc([N+](=O)[O-])o3)cc2)CC1	3.2µM*	5%	?	0%	?	-17%
O=C(Nc1ccc(-c2nc3cc(Cl)ccc3o2)cc1)C1CCCO1 (centres undefined)	·	28µM*	5	0%	16%	?
CCCCCCCCN1C(=O)[C@H](CC(=O)NCCc2ccccc2OC)C[C@@]2(C(=O)OC)CC(C)(C)CC=C12	·	-1%	·	·	·	·
CCc1ccccc1NC(=O)CSc1nc2n[nH]c(C)c2c(=N)n1-c1ccc(OC)cc1	-7%	3%	-12	-1%	-1%	-8%
Cc1cc(C)n(C(C)CC(=O)Nc2ccc(Cl)cc2C)n1 (centres undefined)	·	0%	·	·	·	·
Cc1cccc(N/C(N)=N/c2nc(C)cc(C)n2)c1	-2%	32µM*	0	0%	0%	-4%
SMILES	uPA surface inh	ClpP mod	Giardia kill	B2AR arrestin	Mito fusion yeast	p53 reactivation
CC(=O)N1N=C(c2ccccc2)CC1c1ccccc1[N+](=O)[O-] (centres undefined)	1%	-1%	-3	-1%	5%	-1%
Cc1cc(C(=O)N/N=C/c2cc([N+](=O)[O-])ccc2O)c2ccccc2n1	-8%	1%	8	-1%	3%	?
CCc1cc(=O)oc2cc3occ(C)c3cc12	3%	1%	-8	?	4%	-3%
O=C(CSC1=Nc2ccccc2C2=NC(c3ccccc3)C(=O)N12)NC1CCCCC1 (centres undefined)	-4%	11µM*	0	0%	0%	3%
Cc1ccn2cc(-c3cnoc3C)nc2c1	-8%	14µM*	26	0%	-1%	?
COc1ccc(CC(=O)N(Cc2ccccc2)c2ccc(C)cc2)cc1S(=O)(=O)N1CCOCC1	-5%	25µM*	-14	1%	-8%	-1%
COc1ccc(OCc2ccc(-c3nc(C#N)c(N4CCN(c5cccc(Cl)c5)CC4)o3)o2)cc1	·	3.5µM*	·	·	·	·
O=C1C2CC=CCC2C(=O)N1Cc1ccccc1 (centres undefined)	6%	-2%	4	-1%	5%	1%
Cc1ccc(-c2cc(C(=O)N/N=C/c3cccnc3)c3ccccc3n2)cc1C	10µM*	-16%	-23	·	·	·
Cc1ccc(N2CC3=C(C2=O)C(c2ccc(Br)cc2)NC(=O)N3C)cc1 (centres undefined)	·	-5%	·	·	·	·
Cc1cc2ccccc2n2c(SCC(=O)Nc3cccc(C(F)(F)F)c3)nnc12	·	-6%	·	·	·	·
O=c1nc2n(Cc3ccccc3)c3ccccc3cc-2c(=O)[nH]1	·	·	·	1%	1%	-10%
CCNC(=S)NNC(=O)c1cc(-c2ccc(OCC)cc2)nc2ccccc12	·	34%	-81*	-2%	-19%	-8%
Cc1cccc(CCNC(=O)CCc2c(C)nc3c(c(C)nn3-c3ccccc3)c2C)c1	·	32µM*	·	·	·	·
CCn1c(C(=O)N2CCC(C(=O)N3CCN(c4cc(C)ccc4C)CC3)CC2)cc2sccc21	·	-3%	·	·	·	·
COc1ccc(C(=O)CN2CCN(S(=O)(=O)c3ccc(C(C)C)cc3)CC2)cc1	·	-2%	·	·	·	·
CC(NC(=O)Nc1ccc([N+](=O)[O-])cc1)C(c1ccccc1)N1CCOCC1 (centres undefined)	-3%	·	-1	0%	6%	-1%
CCCNC(=O)CCC(=O)N1Cc2cccc(OC)c2Oc2ncccc21	·	0%	·	·	·	·
CC(=O)N1CCC2(CC1)CC(=O)c1cc(OCC(=O)N3CCCC3)ccc1O2	?	4%	-17	0%	-3%	5%
O=C(CCC(=O)N1CC2CCCN2c2ccccc21)NCc1ccc(Cl)cc1 (centres undefined)	·	-1%	·	·	·	·
CSc1ncccc1C(=O)Nc1nc2ccc(Oc3ccccc3)cc2s1	-9%	-6%	?	0%	13µM*	?
CCC1CCCCN1S(=O)(=O)c1ccc(NC(=O)c2nc(SC)ncc2Cl)cc1 (centres undefined)	·	-6%	·	·	·	·
Cc1ccc(-c2nc3ccccc3n2C)o1	-14%	16µM*	-16	0%	-9%	10%
O=C(Nc1ccc2oc(-c3cccnc3)nc2c1)c1ccc(-c2ccccc2)o1	·	4%	·	·	·	·

Screening data from PubChem BioAssay.
